Source: PubChem
NS1 function inh – qHTS Assay for Inhibitors of Influenza NS1 Protein Function | 270,000 compounds, 0.4% hits | Potency, µM (titrated, usually from 46.1 µM) | AID 2326, 2010; further: actives are rising curves; nearly all actives have a fitted effect of over 50% in size
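Compounds were scored for reversing the slow growth caused by influenza A NS1 in S. cerevisiae, measured by optical density at 600 nm. Assay medium contained 2% galactose at pH 6.0; NS1-free yeast of the same strain were the positive control.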
Tb PYK inh – qHTS of Trypanosoma Brucei Inhibitors | TbPYK enzyme, Kinase-Glo Plus ATP luminescence, 45 min | 410,000 compounds, 0.12% hits | Potency, µM (highest dose often 76.8 µM), hits mostly inhibitors | pyruvate kinase (Trypanosoma brucei), Q57TT1 | AID 624173, 2012; active means well fitted curve in the direction sought with a large enough effect; inconclusive means small, poorly fitted or top-dose-only effect, or another doubt; inactive means no such curve, though single readings can be large; an effect the other way counts as inactive or inconclusive; further: nearly all actives have a fitted effect of over 50% in size
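Readout: single end-point luminescence (Kinase-Glo Plus, 10 min). Reaction conditions were TbPYK/substrate plus 130 uM ADP, 45 min at RT, pH 7.2 TEA buffer. No-enzyme wells served as controls, and data were normalized before concentration-response fitting.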
CHX counter – Cycloheximide Counterscreen for Small Molecule Inhibitors of Shiga Toxin; max response, %; cell reporter, cycloheximide protein synthesis inhibition counterscreen; 300,000 compounds, 12% hits; AID 2314, 2010; in the data active means max response mostly above about 13%, no sharp cut-off; inactive means mostly below about 14%; further: read at 38.3 µM for the half of the compounds with a filed dose
SARS PLpro yeast – qHTS of Yeast-based Assay for SARS-CoV PLP. Potency, µM (doses to about 32.9 µM), usual class: activators. S. cerevisiae expressing SARS-CoV PLpro, growth rescue. 330,000 compounds, 0.19% hits. AID 485353, 2010; further: nearly all actives have a fitted effect of over 55% in size
LmPK inhibitor – qHTS Assay for Inhibitors of Leishmania Mexicana Pyruvate Kinase (LmPK) | Q27686 | purified LmPK, Kinase-Glo ATP luminescence, 1 h | Potency, µM (highest dose often 57.5 µM), hits mostly inhibitors | 290,000 compounds, 0.37% hits; active means well fitted curve in the direction sought with a large enough effect; inconclusive means small, poorly fitted or top-dose-only effect, or another doubt; inactive means no such curve, though single readings can be large; an effect the other way counts as inactive or inconclusive
Target sequence (Q27686 whole entry, looked up): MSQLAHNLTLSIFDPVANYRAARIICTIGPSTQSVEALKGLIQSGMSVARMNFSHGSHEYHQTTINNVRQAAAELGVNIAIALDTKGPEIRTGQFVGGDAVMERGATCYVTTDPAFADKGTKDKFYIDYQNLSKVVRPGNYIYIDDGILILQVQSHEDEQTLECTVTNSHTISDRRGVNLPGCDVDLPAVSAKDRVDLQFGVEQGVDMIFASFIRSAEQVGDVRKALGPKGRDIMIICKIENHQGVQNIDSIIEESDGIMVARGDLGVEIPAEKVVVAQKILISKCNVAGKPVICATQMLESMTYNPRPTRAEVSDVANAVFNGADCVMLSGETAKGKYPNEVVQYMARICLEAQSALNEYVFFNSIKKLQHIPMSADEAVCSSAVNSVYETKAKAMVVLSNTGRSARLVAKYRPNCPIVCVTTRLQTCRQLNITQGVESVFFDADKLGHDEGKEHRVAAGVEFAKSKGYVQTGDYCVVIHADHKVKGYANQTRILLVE
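Purified LmPK (0.1 nM) converted ADP (0.1 mM) to ATP with PEP (0.5 mM) in imidazole buffer pH 7.2 with KCl and MgCl2, 1 h at room temperature. ATP was read by Kinase-Glo luminescence; data normalized to uninhibited and no-enzyme controls.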
Shiga inhibitor – A qHTS for Small Molecule Inhibitors of Shiga Toxin | inhibition, % at 38.7 µM | Vero cells, Shiga toxin protein synthesis inhibition reporter | 290,000 compounds, 9.2% hits; in the data active means inhibition mostly above about 28%, no sharp cut-off; inactive means mostly below about 43%
Flu NS1 inh – Assay for Inhibitors of Influenza NS1 Protein Function: Hit Validation; shares compounds with NS1 function inh; influenza NS1 function cell assay, 15-point titration; activity change, negative = inhibition, % at 32.9 µM; 1,400 tested, under 10 active; AID 492980, 2010
PR8 titer – Assay for Inhibitors of Influenza NS1 Protein Function: Influenza virus replication assay in MDCK cells infected with virus A/PR/8/34; shares compounds with NS1 function inh; MDCK infected influenza A/PR/8/34, virus titer TCID50; active compounds read low; virus titer (log TCID50), log10 TCID50 at 5 µM; 95 compounds, 30% hits; AID 504647, 2011; call rule not given here
A number is an active result; i = inactive; ? = inconclusive; nt = not tested or not shown; ! = not active in a repeat; [ ] = dose if it differs, or a comment. This is one part of a sample in which hits are shown more often than they occur. Unless noted, the call rests on the fitted dose curve.

SMILES	NS1 function inh	Tb PYK inh	CHX counter	SARS PLpro yeast	LmPK inhibitor	Shiga inhibitor	Flu NS1 inh	others
NNC(=O)c1oc2nc(-c3ccccc3)cc(-c3ccccc3)c2c1N	10µM	i	i	i	i	i	i
CCC(C(=O)NCC1CCCO1)N(Cc1ccccc1)C(=O)CNS(=O)(=O)c1ccccc1 (stereo unspecified)	i	i	i	i	i	i	nt
COc1ccc(-c2nc(=S)c3c([nH]2)Oc2ccc(C)cc2C3)cc1O	10µM	i	i	i	i	i	i
CCN1CCCC1CN(Cc1cc2cc(C)ccc2[nH]c1=O)C(=O)Nc1ccccc1OC (stereo unspecified)	11µM	i	i	i	i	i	i
CCCn1c(SCC(=O)Nc2sc(C)c(C)c2C#N)nnc1C(C)C	8.91µM	i	i	i	i	i	i
COc1cc(/C=N/NC(=S)N/N=C/c2cc(OC)c(OC)c(OC)c2)cc(OC)c1OC	11µM	i	38	i	i	87	i
CCCCN1C(=O)C(CC(=O)NCc2ccco2)CC(C(=O)N2CCOCC2)=C1C (stereo unspecified)	nt	i	nt	nt	nt	nt	nt
CCOc1ccc(Cl)cc1-c1cc(C(=O)NC(C)C)[nH]n1	nt	i	nt	nt	nt	nt	nt
CC(O)CN(CCN(CC(C)O)CC(C)O)CC(C)O (stereo unspecified)	nt	i	nt	nt	nt	nt	nt
COc1ccc(NC(=O)c2cc(-c3ccco3)on2)c(OC)c1	?	i	i	i	i	i	i
C/C(=N\NC(=O)c1ccncc1)c1ccc(N(C)C)cc1	nt	i	i	i	i	i	nt
O=C(c1cccc(Oc2ccccc2)c1)N1CCOCC1	i	i	i	i	i	i	nt
CCCCCCN(C(=O)CCCCCN1C(=O)NC(c2ccc(-c3ccccc3)cc2)C(C(=O)OCc2ccccc2)=C1C)C(C(=O)NCCCC)c1ccc(OCC(=O)OC)c(C(=O)OC)c1 (stereo unspecified)	11µM	nt	i	i	i	i	i
CC1Cc2ccccc2N1C(=O)CSc1nnc(-c2ccccc2)c(-c2ccccc2)n1 (stereo unspecified)	?	i	i	i	i	i	i
CN(C)C(=O)Oc1ccc2oc(=O)cc(-c3cc4ccccc4o3)c2c1	?	i	i	i	i	i	i
CC1=C(C#N)c2nc(N)c(C#N)c(C)c2/C1=C\c1ccc(C)cc1	12.6µM	nt	i	i	i	i	?
CC1CN(C(=O)c2ccc(Br)c(S(=O)(=O)N3CCOCC3)c2)CC(C)O1 (stereo unspecified)	nt	i	nt	i	nt	nt	nt
CCOC(=O)CC(NS(=O)(=O)c1ccc2[nH]c(=O)sc2c1)c1ccc(C)cc1 (stereo unspecified)	i	i	i	i	i	i	nt
N=c1c2c(n(Cc3ccc(F)cc3)c3c1CCC3)CCC2	1µM	i	i	i	i	i	i
CCOc1ccccc1NC(=O)c1c(NC(=O)Cc2ccc(OC)cc2)sc2c1CCC2	nt	i	nt	nt	nt	nt	nt
O=C(CN1C(=O)CSc2ccccc21)N1CCc2ccccc21	?	i	i	i	i	i	i
CCN(CC)CCNC(=O)c1ccc2c(c1)ncn2C1CCCCC1	i	i	i	i	i	i	nt
COC(=O)c1nc2n(n1)C(c1cc(OC)ccc1OC)C(C(=O)Nc1ccc(C)cc1C)=C(C)N2 (stereo unspecified)	nt	i	nt	nt	nt	nt	nt
CC(C)N(C)S(=O)(=O)c1ccc(Cl)c(C(=O)O)c1	nt	i	i	i	i	i	nt
Cc1cc(C)nc(Nc2n[nH]c(-c3ccccc3Cl)n2)n1	i	i	i	i	i	i	nt
SMILES	NS1 function inh	Tb PYK inh	CHX counter	SARS PLpro yeast	LmPK inhibitor	Shiga inhibitor	Flu NS1 inh	others
O=C(N/N=C\c1cccc(O)c1)c1ccncc1	i	nt	nt	nt	nt	nt	nt
COc1ccc(CCN2C(=O)CCC2(C)c2nnnn2-c2c(C)cccc2C)cc1OC (stereo unspecified)	nt	i	nt	nt	nt	nt	nt
COc1ccc(CNC(=O)C2CCN(S(=O)(=O)N3CCCC3)CC2)c(OC)c1	?	i	i	i	i	i	i
COC(=O)c1ccc(N2NC(=O)/C(=C/c3cc(OC)c(O)c(OC)c3)C2=O)cc1	3.55µM	i	i	i	i	i	i
CCOC(=O)C1CCCN(C(=O)c2cc3cc(F)ccc3[nH]2)C1 (stereo unspecified)	i	i	i	i	i	i	nt
COc1ccc(OC)c(NC(=O)c2ccccc2NS(=O)(=O)c2cccc3cccnc23)c1	14µM	i	i	i	i	i	i
CN(c1ccccc1)S(=O)(=O)c1ccc(NC(=O)CC(=O)c2ccccc2)cc1	nt	i	nt	nt	nt	nt	nt
COc1ccc2c(c1)nc(NCCO)n2C	3.5µM	i	i	i	i	i	i
c1ccc(-c2nnc3sc(-c4ccncc4)nn23)cc1	i	i	i	i	i	i	nt
Cc1ccc(C(=O)NCC(=O)N2CCN(c3ncccn3)CC2)s1	i	i	i	i	i	i	nt
O=C1C2C3C=CC(C3)C2C(=O)N1c1ccc2ccccc2c1 (stereo unspecified)	i	i	i	i	i	i	nt
CC(O)/C=C/c1cccc[n+]1C (stereo unspecified)	12.6µM	i	i	i	i	i	i
CC(C)CS(=O)(=O)C1=NSC2=NC(=O)/C(=C\c3ccc(OC(=O)c4ccco4)cc3)C(=N)N21	i	i	i	i	i	i	nt
O=C(Nc1nc(-c2ccccc2)cs1)C1CCCN(S(=O)(=O)c2ccccc2)C1 (stereo unspecified)	11µM	i	i	i	i	i	i
COC(=O)c1ccc(Sc2ccccc2NS(=O)(=O)c2ccc(C)cc2)nc1	?	i	i	i	i	i	?
COc1cc(/C=N/NC(=O)c2sc3nc(C)cc(C)c3c2N)ccc1O	?	i	i	i	i	i	i
CCCNC(=O)C1(C)CCN(Cc2cc(C(F)(F)F)ccc2Cl)C1 (stereo unspecified)	nt	i	nt	nt	nt	nt	nt
COc1cc(C2Nc3ccccc3-c3nnc(SCc4ccc(C)cc4)nc3O2)cc(OC)c1O (stereo unspecified)	nt	i	nt	nt	nt	nt	nt
O=C(Cc1cc(=O)[nH][nH]1)N/N=C/C=C/c1ccccc1	5µM!	i	i	i	i	i	i
CC(Sc1ncccn1)C(=O)Nc1ccc2c(c1)OCO2 (stereo unspecified)	nt	i	nt	i	nt	nt	nt
CC1CC(C)CN(CCCNC(=O)c2ccc3c(c2)ncn3C2CCCC2)C1 (stereo unspecified)	?	i	i	i	i	i	i
O=C(CSc1cccc[n+]1[O-])Nc1cc(S(=O)(=O)N2CCOCC2)ccc1Cl	i	i	i	i	i	i	nt
COc1ccc(NC(=O)c2cc(C3CCCCN3S(=O)(=O)c3cn(C)cn3)on2)c(C)c1 (stereo unspecified)	nt	i	nt	nt	nt	nt	nt
